From the supplement of paper PMC7669877
± gives the uncertainty stated by the source.

These compounds were tested on Candidatus Liberibacter solanacearum in potato hairy roots (assay: relative CLso titer (% of untreated control); higher = less inhibition of bacterial titer). Conditions: 10 µM; 72 h.
Method: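 Primary screen of ~220 Spectrum collection (MicroSource) compounds at 10 µM (0.1% DMSO) on Candidatus Liberibacter solanacearum-infected potato hairy roots in multi-well plates (Gamborg B-5 medium, vacuum infiltrated, 21 °C, dark, 72 h). CLso titer was measured by qPCR of 16S rDNA normalised to potato RPL2 (2^-ddCq), pairwise-standardised against untreated controls, averaged over two biological replicates and expressed as % of untreated.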

| SMILES | relative CLso titer [%] |
| --- | --- |
| C[C@]12CC[C@@H]3c4ccc(O)cc4CC[C@H]3[C@@H]1CC[C@@H]2O | 126 ± 25 |
| CC(C)CCCC(C)N (stereo not given) | 93.3 ± 14 |
| CCCCOc1ccc(C(=O)CCN2CCCCC2)cc1 | 156 ± 14 |
| O=S(=O)(O)CCS | 110 ± 3.6 |
| C[C@H]1c2cccc(O)c2C(=O)C2=C(O)[C@]3(O)C(=O)C(C(N)=O)=C(O)[C@@H](N(C)C)[C@@H]3[C@@H](O)[C@@H]21 | 125 ± 12 |
| CCCNC(=O)NS(=O)(=O)c1ccc(Cl)cc1 | 38.9 ± 4.5 |
| NCCCCCC(=O)O | 39.2 ± 4.1 |
| C=C1CC[C@H](O)C/C1=C/C=C1\CCC[C@]2(C)[C@@H]([C@H](C)/C=C/[C@H](C)C(C)C)CC[C@@H]12 | 113 ± 37 |
| CC(=O)OCC(=O)[C@@]1(O)[C@H](C)C[C@H]2[C@@H]3CCC4=CC(=O)C=C[C@]4(C)[C@@]3(F)[C@@H](O)C[C@@]21C | 101 ± 39 |
| O=C1c2cccc(O)c2C(=O)c2c(O)cccc21 | 82.5 ± 46 |
| O=C1NS(=O)(=O)c2ccccc21 | 73.2 ± 19 |
| O=C(O)P(=O)(O)O | 165 ± 29 |
| CC1=C(/C=C/C(C)=C/C=C/C(C)=C/CO)C(C)(C)CCC1 | 195 ± 25 |
| CN(C)/N=N/c1[nH]cnc1C(N)=O | 84.5 ± 19 |
| CCN(CC)C(=O)[C@@]1(c2ccccc2)C[C@H]1CN | 48.9 ± 6 |
| CCOc1ccc(Cc2cc([C@@H]3O[C@H](CO)[C@@H](O)[C@H](O)[C@H]3O)ccc2Cl)cc1 | 99 ± 3 |
| N=C(N)NC(=O)c1nc(Cl)c(N)nc1N | 54.7 ± 1.4 |
| CCCN(CCC)C(=O)C(CCC(=O)O)NC(=O)c1ccccc1 (stereo not given) | 52.8 ± 27 |
| Clc1ccc(CSC(Cn2ccnc2)c2ccc(Cl)cc2Cl)cc1 (stereo not given) | 111 ± 31 |
| CC(C(=O)O)c1cccc(C(=O)c2ccccc2)c1 (stereo not given) | 132 ± 34 |

| SMILES | relative CLso titer [%] |
| --- | --- |
| CC12CC3CC(C)(C1)CC(N)(C3)C2 | 63.3 ± 31 |
| C[C@@H]1C[C@H]2[C@@H]3CCC4=CC(=O)C=C[C@]4(C)[C@@]3(F)[C@@H](O)C[C@]2(C)[C@@]1(O)C(=O)COP(=O)(O)O | 137 ± 29 |
| CC(=O)N[C@@H](CS)C(=O)O | 55.7 ± 25 |
| CC(=O)Nc1nnc(S(N)(=O)=O)s1 | 74.1 ± 19 |
| CN(C)CCOC(=O)C(c1ccccc1)C1(O)CCCC1 (stereo not given) | 23.4 ± 4.1 |
| Nc1ccc(C(=O)O)c(O)c1 | 73 ± 16 |
| COC(=O)Nc1nc2cc(C(=O)c3cccs3)ccc2[nH]1 | 79.7 ± 6.4 |
| CN1CCOC(c2ccccc2)c2ccccc2C1 (stereo not given) | 100 ± 38 |
| N[C@@H]1CONC1=O | 177 ± 11 |
| Nc1ccc(C(=O)Oc2ccccc2)c(O)c1 | 102 ± 12 |
| CNC[C@H](O)c1ccc(O)c(O)c1 | 173 ± 86 |
| O=C(O)CN(CCN(CC(=O)O)CC(=O)O)CC(=O)O | 228 ± 120 |
| CC(C)NCC(O)COc1ccc(CC(N)=O)cc1 (stereo not given) | 106 ± 58 |
| CCN(CC)C(=S)SSC(=S)N(CC)CC | 82.7 ± 6 |
| CCN1CCCC(OC(=O)C(c2ccccc2)c2ccccc2)C1 (stereo not given) | 188 ± 36 |
| O=C(O)c1cc(-c2ccc(F)cc2F)ccc1O | 115 ± 58 |
| O=C(O)c1cc(=O)c2c(OCC(O)COc3cccc4oc(C(=O)O)cc(=O)c34)cccc2o1 | 58 ± 9.1 |
| OCC(S)CS (stereo not given) | 67.2 ± 36 |
| O=C(N[C@H](CO)[C@H](O)c1ccc([N+](=O)[O-])cc1)C(Cl)Cl | 57.2 ± 12 |
| CCCCOc1ccc(OCCCN2CCOCC2)cc1 | 106 ± 37 |
